PHOSPHO1 inh = PHOSPHO1 (human) inhibition | Q8TCT1 | recombinant PHOSPHO1, absorbance phosphatase assay | inhibition, % at 13.3 µM | actives 1.1% (n = 290,000) | AID 1565; in the data active means inhibition above about 60%
Target sequence (Q8TCT1 whole entry, looked up): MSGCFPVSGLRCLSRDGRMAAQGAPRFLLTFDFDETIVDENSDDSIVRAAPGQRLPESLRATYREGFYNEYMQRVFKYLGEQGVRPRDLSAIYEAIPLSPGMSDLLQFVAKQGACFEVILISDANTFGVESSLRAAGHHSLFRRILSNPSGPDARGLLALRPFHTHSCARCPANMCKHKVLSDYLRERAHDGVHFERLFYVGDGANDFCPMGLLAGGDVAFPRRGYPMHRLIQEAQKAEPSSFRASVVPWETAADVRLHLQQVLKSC
KCC2 mod = KCC2 (human) Cl- transport modulation | Q9H2X9 | KCC2 cells, thallium flux FluoZin-2 fluorescence | B-score of Tl+ flux slope (higher = more flux/activation; lower = inhibition) at 10 µM | actives 2.2% (n = 190,000);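 active means thallium flux slope and its plate-corrected score both differing from the plate sample mean at a set confidence after two filtering rounds, in either direction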;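 further: slope of fluorescence scaled to starting intensity during 10 to 20 s after thallium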
Calb FLC = affects C. albicans growth with fluconazole. C. albicans CaCi-2 (fluconazole-resistant clinical isolate) + fluconazole, Alamar Blue growth, 48 h. growth inhibition, % (concentration not given with the values). actives 0.57% (n = 300,000). AID 1979;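 active means growth inhibition above about 58% in most replicates, limit read from the data, passing the limit was not always enough; inconclusive means exactly half the replicates above a set limit; inactive means most replicates below a set limit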;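 further: all wells also contain fluconazole at 8 µg/ml as a sub-toxic cotreatment; 0% = median of DMSO wells and 100% = median of geldanamycin control wells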
Efflux pump inh = antifungal efflux pump inhibition, Nile Red retention; S. cerevisiae Candida pump triplex; inhibition, % at 10 µM; actives 0.44% (n = 330,000);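 active means plate passing quality check with inhibition over a set limit, or well fluorescence over plate mean plus 4 SD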;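 further: Nile Red retained in pooled yeast measured as flow cytometry median fluorescence; 0% = buffer negative control and 100% = Enniatin B positive control; higher means more Nile Red kept so more efflux inhibition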
Cardio protect = modulators protecting cardiomyocytes from myocardial damage | H9c2 cardiomyocytes, H2O2 injury protection, ATPLite, 2 h | actives 0.63% (n = 360,000) | protection from H2O2 cell death, % at 20 µM;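 active means compounds giving at least 50% protection of heart cells from peroxide-induced death in the single-dose screen, raw or plate-pattern-corrected value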;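 further: 0% = DMSO wells with peroxide and 100% = DMSO wells without peroxide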
KCC2 sec1 = KCC2 (human) modulation, secondary assay; shares compounds with KCC2 mod; actives 15% (n = 3,700); normalised thallium flux (F/F0 slope) at 10 µM; AID 1713; HEK293-KCC2, thallium flux, FluoZin2 fluorescence; stronger effect = higher value;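 active means thallium flux slope above the same plate's solvent-only control mean plus 3 SD; inconclusive means the two replicate wells disagree; inactive means no significant difference from solvent-only control wells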
KCC2 bumet counter = bumetanide-insensitive thallium flux in KCC2 cells with ouabain, counter-screen; shares compounds with KCC2 mod; actives 49% (n = 3,700); HEK293-KCC2 + bumetanide/ouabain, thallium flux FluoZin2; stronger effect = higher value; normalized thallium flux at 10 µM; AID 1714;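 active means thallium entry rate above the same plate's blocked-transporter control wells by more than 3 SD; inconclusive means the two repeat wells disagree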;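 further: raw slope of fluorescence over initial fluorescence between 10 and 20 s after thallium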
KCC2 sec2 = confirmation of human KCC2 transport modulators | shares compounds with KCC2 mod | HEK293-KCC2, thallium flux FluoZin2 fluorescence; actives lie on both sides; F/F0 rise rate, 10–20 s post-thallium | normalized thallium flux at 10 µM | actives 23% (n = 3,700) | AID 1715;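 active means thallium flux slope more than 3 SD above or below the plate's solvent-only control mean, mostly below; inconclusive means the two repeat wells disagreed; inactive means no significant shift from solvent-only controls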;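 further: raw slope with 0.1% DMSO as baseline and bumetanide as block control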
HEK counter1 = parental HEK flux effect, counter-screen; AID 1716; shares compounds with KCC2 mod; actives 46% (n = 3,700); HEK293 parental cells, thallium flux FluoZin2, ouabain; baseline-ratio fluorescence slope, 10–20 s after thallium; thallium flux rate (normalised fluorescence) at 10 µM;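 active means thallium flux rate significantly above the same plate's solvent-only control wells, beyond their mean plus 3 SD; inconclusive means the two replicate wells gave conflicting results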
KCC2 ouabain = KCC2 (human) modulation, ouabain retest; shares compounds with KCC2 mod; HEK293-KCC2, thallium flux FluoZin2 fluorescence; bidirectional: low = inhibitor, high = activator; raw Tl+ flux slope (below DMSO = inhibition, above = activation) at 10 µM; actives 48% (n = 3,700); AID 1717;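 active means thallium flux slope beyond 3 SD from same-plate DMSO control mean in most replicates, usually higher, sometimes lower; inconclusive means repeat tests gave conflicting results; inactive means no significant difference from controls in most replicates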;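 further: slope of initial-normalized fluorescence between seconds 10 and 20 after thallium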
HEK counter2 = counter-screen for KCC2 modulators: effect in parental HEK293 cells; shares compounds with KCC2 mod; thallium flux FluoZin-2 fluorescence slope; thallium flux slope at 10 µM; actives 33% (n = 3,700); AID 1718;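 active means thallium flux slope above the same plate's solvent-control mean plus 3 SD in both duplicate wells; inconclusive means duplicate wells that disagreed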;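 further: run without ouabain in cells lacking the KCC2 cotransporter; slope of fluorescence scaled to its starting value between 10 and 20 s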
The depositor's hits bear a star. Compounds with a hit are over-represented: about 3.3% of the library has one in this group of screens.

For O/N=C(/c1ccccc1)c1cc2cc(Br)cc(Br)c2o1 the results were Calb FLC 0, Efflux pump inh 0 and Cardio protect -10.
CC1CCCC/C1=N\NC(=S)Nc1ccccc1 (centres undefined) was read as PHOSPHO1 inh 1, KCC2 mod 9.5*, Calb FLC -16, Efflux pump inh 0, Cardio protect 5, KCC2 sec1 0.013*, KCC2 bumet counter 0.053*, KCC2 sec2 0.035, HEK counter1 0.019*, KCC2 ouabain 0.048* and HEK counter2 0.013*.
Screening O=C(O)c1cc(-c2ccc(Cl)cc2)n(-c2ccc(Cl)cc2)n1 returned PHOSPHO1 inh 40, KCC2 mod -2.5, Calb FLC 6, Efflux pump inh 0 and Cardio protect 0.
`COc1ccc(N2CC(C(=O)NCCC3=CCCCC3)CC2=O)c(OC)c1` (centres undefined) gave Calb FLC 5, Efflux pump inh 0 and Cardio protect -4.
Screening C(=N\NCc1ccccc1)/c1ccc2ncccc2c1 returned PHOSPHO1 inh 8, KCC2 mod -1.3, Calb FLC 22, Efflux pump inh 0 and Cardio protect 2.
Screening Cc1ccc(C)c(NC(=O)NNC(=O)c2cc3ccccc3cc2O)c1 returned PHOSPHO1 inh 33, Calb FLC -1, Efflux pump inh 0 and Cardio protect 2.
`S=C(N/N=C/c1ccc2ncccc2c1)Nc1ccccc1` gave PHOSPHO1 inh -46, KCC2 mod 6.5*, Calb FLC 88*, Efflux pump inh 0, Cardio protect 7, KCC2 sec1 0.017, KCC2 bumet counter 0.021*, KCC2 sec2 0.029, HEK counter1 0.011*, KCC2 ouabain 0.019 and HEK counter2 0.014*.
O=C(COC(=O)c1c(Cl)ccc(Cl)c1Cl)NCC1CCCO1 (centres undefined) was read as Efflux pump inh 0 and Cardio protect -2.
`O=C(NNc1nc(-c2ccccc2)cs1)c1ccccc1` gave PHOSPHO1 inh -70, KCC2 mod -5.9*, Calb FLC -12, Efflux pump inh 0, Cardio protect 27, KCC2 sec1 0.011, KCC2 bumet counter inconclusive, KCC2 sec2 0.025*, HEK counter1 0.008, KCC2 ouabain 0.014* and HEK counter2 0.011.
CCOC(=O)CSc1nc2ccccc2c(=O)n1CCCCCC(=O)NCc1ccco1 was read as PHOSPHO1 inh 2, KCC2 mod -4.1*, Calb FLC -7, Efflux pump inh 0, Cardio protect 5, KCC2 sec1 0.0084, KCC2 bumet counter inconclusive, KCC2 sec2 0.033, HEK counter1 0.007, KCC2 ouabain 0.022 and HEK counter2 0.011.
`COc1ccc(C)cc1NC(=O)CN(C)S(=O)(=O)c1cnc[nH]1` gave PHOSPHO1 inh 1, Calb FLC -11, Efflux pump inh 0, Cardio protect 2, KCC2 sec1 0.01, KCC2 bumet counter 0.0072, KCC2 sec2 0.035, HEK counter1 0.0077, KCC2 ouabain 0.023 and HEK counter2 inconclusive.
Screening Cc1csc(NC(=O)CSC2=NS(=O)(=O)c3ccccc3N2)n1 returned Calb FLC -9, Efflux pump inh 0 and Cardio protect 1.
For CC(C)(C)c1ccc(-n2ncc3c2CCCC3NC(=O)c2csnn2)cc1 (centres undefined) the results were PHOSPHO1 inh 11, Calb FLC 6, Efflux pump inh 0 and Cardio protect -16.
For CCOCCCNC(=O)CCCn1nc(C)n2c(cc3sccc32)c1=O the results were PHOSPHO1 inh -7, KCC2 mod 0.00074, Calb FLC 1, Efflux pump inh 0 and Cardio protect 5.
`O=C1C2CCCCC2C(=O)N1c1ccc(NC2CCN(Cc3ccccc3)CC2)c([N+](=O)[O-])c1` (centres undefined) gave PHOSPHO1 inh -9, KCC2 mod -8.5*, Calb FLC -3, Efflux pump inh 0, Cardio protect -6, KCC2 sec1 0.011, KCC2 bumet counter 0.0077*, KCC2 sec2 0.026*, HEK counter1 0.0078, KCC2 ouabain 0.014* and HEK counter2 0.011.
`Cc1ccccc1NCC(=O)N/N=C/c1ccc([N+](=O)[O-])cc1` gave PHOSPHO1 inh -1, KCC2 mod -5.8*, Calb FLC 8, Efflux pump inh 0, Cardio protect 2, KCC2 sec1 0.0075, KCC2 bumet counter 0.0049, KCC2 sec2 inconclusive, HEK counter1 0.008, KCC2 ouabain 0.018 and HEK counter2 0.0099.
Screening CCC(=O)NNC(=O)c1cc(COc2cc(Cl)cc(Cl)c2)on1 returned PHOSPHO1 inh -16, KCC2 mod 8.6*, Calb FLC -4, Efflux pump inh 0, Cardio protect -2, KCC2 sec1 0.0068, KCC2 bumet counter 0.018*, KCC2 sec2 0.031, HEK counter1 0.017*, KCC2 ouabain inconclusive and HEK counter2 0.014*.
For COc1cccc(C2=NOC(C(=O)N3CCN(Cc4ccccc4)CC3)C2)c1OC (centres undefined) the results were PHOSPHO1 inh 28, KCC2 mod -4*, Calb FLC 12, Efflux pump inh 0, Cardio protect -4, KCC2 sec1 0.0065, KCC2 bumet counter 0.0057, KCC2 sec2 0.029, HEK counter1 0.0062, KCC2 ouabain 0.016* and HEK counter2 inconclusive.
O=C(NC(=S)Nc1cc(C(F)(F)F)ccc1N1CCOCC1)c1ccco1 was read as PHOSPHO1 inh 20, KCC2 mod 89*, Calb FLC 6, Efflux pump inh 0, Cardio protect -7, KCC2 sec1 0.022*, KCC2 bumet counter 0.11*, KCC2 sec2 0.039, HEK counter1 inconclusive, KCC2 ouabain 0.076* and HEK counter2 0.026*.
COc1ccc(S(=O)(=O)NCCN2CCOCC2)c2ccccc12 was read as PHOSPHO1 inh 9, Calb FLC 21, Efflux pump inh 0, Cardio protect -5, KCC2 sec1 0.0095, KCC2 bumet counter 0.0064, KCC2 sec2 0.031, HEK counter1 0.007, KCC2 ouabain 0.023 and HEK counter2 0.0097.
`CC(C)C(C(=O)NCC1CCCO1)N(C(=O)CNS(=O)(=O)c1ccccc1)c1ccc(F)cc1` (centres undefined) gave PHOSPHO1 inh -22, Calb FLC -17, Efflux pump inh 0 and Cardio protect 1.

Screening results from PubChem BioAssay.
